Experimental data reported in the supplement of paper PMC3334620.
The full ranking holds about 33,000 sequences; the median of “E-score (-0.5 to 0.5)” is about -0.0059, and the highest 2% start at about 0.26. This excerpt belongs to a sample that is enriched for the highest values.

The sequences below were run against T1, Cin5 (UniProt P40917) (assay: PBM E-score (8-mer binding enrichment) (E-score (-0.5 to 0.5)); higher = stronger / more preferred TF binding). Conditions: protein concentration: 100 nM; construct: GST-full length.
T1 sequence: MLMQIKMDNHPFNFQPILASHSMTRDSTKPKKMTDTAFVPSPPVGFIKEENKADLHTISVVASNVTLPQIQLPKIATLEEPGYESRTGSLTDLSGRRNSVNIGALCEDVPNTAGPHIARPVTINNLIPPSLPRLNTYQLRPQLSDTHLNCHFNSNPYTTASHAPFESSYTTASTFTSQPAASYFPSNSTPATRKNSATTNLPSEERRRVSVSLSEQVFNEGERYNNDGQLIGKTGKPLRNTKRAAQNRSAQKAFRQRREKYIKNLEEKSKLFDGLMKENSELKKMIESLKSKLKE
Protocol: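 Universal 'all 10-mer' protein binding microarrays (Agilent AMADID 015681) probed with GST-tagged S. cerevisiae TFs (full-length or DBD) made by in vitro transcription/translation (PURExpress), about 100-200 nM. Bound TF was detected with fluorescent anti-GST. Each ungapped 8-mer (which stands for itself and its reverse complement) is scored by the PBM enrichment score (E-score), a modified Wilcoxon-Mann-Whitney statistic from -0.5 to +0.5, computed with the Universal PBM Analysis Suite. Scale: above 0.35 generally sequence-specific binding.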

Compared with ATACTCCA, AGCAGAGA is lower in “PBM E-score” value: 0.122 for the first, 0.0498 for the second.

Going from ATTCATTG to ATTCATTA, the “PBM E-score” value rises from 0.116 to 0.122.

Going from ATTCATTC to ACTCAGAC, the “PBM E-score” value falls from 0.299 to -0.0116.

Compared with AAATATAA, AAATAGAG is lower in “PBM E-score” value: 0.203 for the first, -0.0761 for the second.

Going from ACCTATAC to AACTATAT, the “PBM E-score” value rises from 0.0459 to 0.294.

Compared with AAATAGAC, ACCTATAA is lower in “PBM E-score” value: 0.143 for the first, -0.0275 for the second.

First: AAATAGAT
Second: AACTATAG
The “PBM E-score” value of the first is higher: 0.297 for the first, 0.051 for the second.

Going from AACTATAC to ACCTATAT, the “PBM E-score” value rises from 0.0815 to 0.269.

First: AAATATAC
Second: AAATATAT
The “PBM E-score” value of the first is lower: 0.178 for the first, 0.295 for the second.

Compared with ACATCAGC, CACTGAAC is lower in “PBM E-score” value: 0.0733 for the first, 0.0413 for the second.

First: AGAGAGCC
Second: CGTAGTGC
The “PBM E-score” value of the first is lower: -0.283 for the first, -0.0666 for the second.

Going from GGCGTGAA to CAATAAGG, the “PBM E-score” value rises from -0.183 to -0.0974.

First: AGTCGGCA
Second: CGGCCGTC
The “PBM E-score” value of the first is higher: -0.0519 for the first, -0.125 for the second.

Compared with CACCCCCC, AAGCAAGC is higher in “PBM E-score” value: -0.498 for the first, 0.0852 for the second.

First: ATCATGAT
Second: CACTATAA
The “PBM E-score” value of the first is higher: 0.098 for the first, -0.0724 for the second.

First: TACTATAA
Second: AACTATAA
The “PBM E-score” value of the first is higher: 0.333 for the first, 0.195 for the second.

First: ATGCCCCA
Second: AGCAAGGC
The “PBM E-score” value of the first is higher: -0.0481 for the first, -0.0671 for the second.

First: ACCGCCAA
Second: AAGAGAAA
The “PBM E-score” value of the first is higher: -0.0388 for the first, -0.0461 for the second.

Going from AAGAGAAT to AAGAGAAG, the “PBM E-score” value falls from 0.261 to -0.0313.

Going from AAATTCAT to AAGAGTTA, the “PBM E-score” value falls from 0.0992 to -0.0309.

First: CCATCACG
Second: AGTCGAGG
The “PBM E-score” value of the first is higher: -0.0302 for the first, -0.168 for the second.

First: ATATACAA
Second: CAATACAA
The “PBM E-score” value of the first is lower: 0.266 for the first, 0.308 for the second.

First: CAATACAG
Second: CTATACTA
The “PBM E-score” value of the first is lower: 0.0431 for the first, 0.198 for the second.

First: ATATACTC
Second: CTATACAA
The “PBM E-score” value of the first is higher: 0.209 for the first, 0.00862 for the second.

Going from CAATACAC to ATATACAC, the “PBM E-score” value rises from 0.00745 to 0.134.

First: ATATACTA
Second: CAACGACC
The “PBM E-score” value of the first is higher: 0.318 for the first, -0.0159 for the second.

First: TTCCTAAA
Second: CGATGCGC
The “PBM E-score” value of the first is lower: -0.157 for the first, 0.0485 for the second.

First: GAGCGGAC
Second: CTTCCAAA
The “PBM E-score” value of the first is lower: -0.251 for the first, 0.0243 for the second.

First: AAGACTCG
Second: CTGCCCGA
The “PBM E-score” value of the first is lower: -0.0863 for the first, -0.00627 for the second.

Compared with AGGCGGCG, CTGACGTA is higher in “PBM E-score” value: -0.0941 for the first, 0.278 for the second.

First: ATGACGTC
Second: ATGACGTG
The “PBM E-score” value of the first is higher: 0.255 for the first, 0.191 for the second.

Compared with GTGACGTA, ATGACGTA is higher in “PBM E-score” value: 0.204 for the first, 0.338 for the second.

First: CTGACGTC
Second: AGATTAGA
The “PBM E-score” value of the first is higher: 0.035 for the first, -0.0761 for the second.

Going from AGGGGGGC to AATTATAC, the “PBM E-score” value rises from -0.479 to 0.208.

Compared with CATTATCC, CATTATCG is lower in “PBM E-score” value: 0.276 for the first, 0.0028 for the second.

Compared with CATTATAC, GATTATCC is lower in “PBM E-score” value: 0.287 for the first, 0.0776 for the second.

First: CATTATAA
Second: CACGGAGG
The “PBM E-score” value of the first is higher: 0.0881 for the first, -0.173 for the second.

First: CTGTCTAA
Second: CGCGCCGA
The “PBM E-score” value of the first is higher: -0.0712 for the first, -0.124 for the second.

Going from CAGGTCCC to GCCTCCTA, the “PBM E-score” value falls from -0.187 to -0.264.

First: CATTATTA
Second: GATTATGA
The “PBM E-score” value of the first is lower: 0.223 for the first, 0.291 for the second.

Going from GATTATGC to GATTATTA, the “PBM E-score” value rises from 0.172 to 0.316.

Compared with AATTATTA, CATTATGA is lower in “PBM E-score” value: 0.242 for the first, 0.13 for the second.

First: ACTGCAAC
Second: AAGAGTCA
The “PBM E-score” value of the first is higher: -0.0484 for the first, -0.12 for the second.

First: GAAAGAAA
Second: TAAAGATA
The “PBM E-score” value of the first is higher: 0.283 for the first, 0.171 for the second.

First: CAAAGATA
Second: GAAAGAAC
The “PBM E-score” value of the first is higher: 0.12 for the first, -0.0462 for the second.

Going from AGAAGATA to GAAAGATA, the “PBM E-score” value rises from 0.188 to 0.31.

Going from CAAAGAAA to GGAAGATA, the “PBM E-score” value rises from 0.0585 to 0.13.

Going from CGAAGATA to CACGAGAC, the “PBM E-score” value falls from 0.266 to -0.11.

First: TAAGAAGA
Second: GATGCAAC
The “PBM E-score” value of the first is higher: 0.122 for the first, -0.0342 for the second.

Going from GGAACCCA to TAAAGGGA, the “PBM E-score” value falls from -0.0933 to -0.115.

Compared with AATTGGGG, AATTGGGT is higher in “PBM E-score” value: 0.0653 for the first, 0.319 for the second.

First: AATTGGGC
Second: GATAGCAA
The “PBM E-score” value of the first is lower: 0.0334 for the first, 0.279 for the second.

Compared with TATAGCAA, CATAGCAA is lower in “PBM E-score” value: 0.134 for the first, 0.111 for the second.

Going from CTTAAGAA to ACGGAAAC, the “PBM E-score” value falls from 0.0235 to -0.00025.

Compared with ACGGAAAT, ACGGAAAA is lower in “PBM E-score” value: 0.305 for the first, 0.161 for the second.

First: CGGCACCG
Second: CCACATAA
The “PBM E-score” value of the first is lower: 0.00123 for the first, 0.184 for the second.

First: GCACATAA
Second: TCACATAA
The “PBM E-score” value of the first is lower: 0.0702 for the first, 0.31 for the second.

First: ACACATAG
Second: ACACATAA
The “PBM E-score” value of the first is lower: -0.0306 for the first, 0.274 for the second.

First: ACACATAC
Second: CACTATCG
The “PBM E-score” value of the first is lower: 0.0411 for the first, 0.0597 for the second.

Going from AGCCAAAA to CGGTTTGA, the “PBM E-score” value falls from 0.0959 to -0.0691.

Going from AGGTTTAT to CGAGAGCC, the “PBM E-score” value falls from 0.251 to -0.163.

Going from AAGCCAAT to TACGTATA, the “PBM E-score” value rises from 0.122 to 0.167.

Compared with CACGTAAA, ATCGTAAG is higher in “PBM E-score” value: -0.0217 for the first, 0.159 for the second.

Compared with CTCGTAAC, TACGTAAA is higher in “PBM E-score” value: 0.129 for the first, 0.302 for the second.

Going from CACGTAAG to AACGTAAG, the “PBM E-score” value falls from 0.288 to 0.274.

Going from CTCGTAAG to AACGTAAC, the “PBM E-score” value falls from 0.304 to 0.217.

Going from GACGTAAA to CACGTAAC, the “PBM E-score” value falls from 0.103 to 0.0354.

Going from AACGTAAA to AGCAGCGC, the “PBM E-score” value falls from 0.21 to -0.0185.

First: ACCACCTG
Second: AATCGCTA
The “PBM E-score” value of the first is higher: -0.0268 for the first, -0.0414 for the second.

First: ACGAGCCC
Second: GAACTCAC
The “PBM E-score” value of the first is lower: -0.0676 for the first, -0.014 for the second.

Compared with AACGTAAT, ACCGTAAT is lower in “PBM E-score” value: 0.421 for the first, 0.223 for the second.

First: AACGTACT
Second: AAATTAGT
The “PBM E-score” value of the first is lower: 0.105 for the first, 0.293 for the second.

First: AAATTAGA
Second: AATTTAGT
The “PBM E-score” value of the first is lower: 0.206 for the first, 0.284 for the second.

First: AATTTAGG
Second: AAATTAGG
The “PBM E-score” value of the first is higher: 0.168 for the first, 0.102 for the second.

First: AATTTAGA
Second: GGAGCTCC
The “PBM E-score” value of the first is higher: 0.0855 for the first, -0.164 for the second.

Compared with GTCTAACA, CGATGGCA is higher in “PBM E-score” value: -0.192 for the first, -0.0471 for the second.

Going from ACCACAGT to CATCCACG, the “PBM E-score” value falls from 0.181 to 0.0707.

Going from ACCGTTTA to CAACCGCA, the “PBM E-score” value rises from -0.034 to 0.0315.

Compared with AAACCGCC, AAACCGCA is lower in “PBM E-score” value: 0.0261 for the first, -0.142 for the second.

Going from CAACCGCC to AAACCGCG, the “PBM E-score” value rises from -0.126 to 0.265.

Going from CAACCGCG to AATTGTGC, the “PBM E-score” value falls from 0.269 to 0.124.

First: CAGCGGAA
Second: GCCCATCA
The “PBM E-score” value of the first is higher: 0.0943 for the first, -0.115 for the second.

Compared with AGCTCTCC, CCGGAACA is higher in “PBM E-score” value: -0.174 for the first, 0.145 for the second.

Compared with TCGGAACA, ACGGAACA is lower in “PBM E-score” value: 0.29 for the first, 0.2 for the second.

First: GTATATTA
Second: ACATATTA
The “PBM E-score” value of the first is lower: 0.219 for the first, 0.266 for the second.

Going from ATATATTA to ATATATTC, the “PBM E-score” value falls from 0.272 to 0.248.
